# According to PubChem BioAssay (NCATS):
# Values without a mark were called inactive. Calls follow the shape of the dose curve; as a rule, active = well fitted curve in the direction sought with a large enough effect; inconclusive = small, poorly fitted or top-dose-only effect, or effect the other way, or another doubt; inactive = no such curve, though single readings can be large or run the other way.
# Test: Inducers of the Endoplasmic Reticulum Stress Response (ERSR) in human glioma: Validation (AID 504836); also: 0% is about no effect
# Conditions: human glioma cells, ER stress response reporter; series mostly up to 38.3 µM; activation: at the top concentration
# Text: Primary protein unfolding takes place for many diseases, including diabetes and hypoxia, , and triggers a reaction in the cells called ER stress response (ERSR). ). ERSR is designed as a repair mechanism, but ultimately leads to cell death via apoptosis if conditions triggering protein unfolding persist (1). The molecular clue to ERSR activation is the enhancement of the expression of key molecular chaperones, including the glucose regulated protein (GRP) 78. GRP78 is the main sensor for protein folding and the main actuator of the ERSR.
# In a collaboration between the Southern Research Institute and the NIH Chemical Genomics Center, a cell based screen was developed that reliably uses GRP78 as a sensor to identify small molecules as inducers of ERSR. In resting conditions, GRP78 binds proteins and acts as a natural repressor. Once unfolded proteins are present in the ER, GRP78 releases some of the repressors and binds to the unfolded proteins. The release of the repressors executes the ERSR program. Using a human glioma cell line in a miniaturized, luminescent format, a high-throughput screen was developed to identify actuators of the ERSR.
# (1) Soboloff, J. and S. A. Berger (2002). "Sustained ER Ca2+ depletion suppresses protein synthesis and induces activation-enhanced cell death in mast cells." J Biol Chem 277(16): 13812-20.
# NIH Chemical Genomics Center [NCGC]
# NIH Molecular Libraries Probe Centers Network [MLPCN]
# Assay Submitter (PI): Maurizio Grimaldi, Southern Research Institute
# Stable transfected human glioma cell line, U87-MG, are dispensed at density 1000 cells/well into Greiner white solid bottom 1536-well assay plates. Compounds are transferred via Kalypsys pin tool equipped with 1536-pin array (10nl slotted pins, V&P Scientific, San Diego, CA). The assay plates will be incubated for 16 hours and developed by adding appropriate quantities of the Promega Bright Glo reagent. The plates will be incubated at room temperature for 10 minutes prior to being transferred into a ViewLux high-throughput CCD imager (PerkinElmer), wherein end-point measurements of luminescence are acquired.
row,SMILES,activation [%]
1,CCCCCCC/C=C\CCCCCCCCC(=O)O,-1.13
2,Nc1ncnc2c1ncn2C1CCCC1,-3.35
3,CNc1ncnc2c1ncn2[C@H]1C[C@H](OP(=O)(O)O)[C@@H](COP(=O)(O)O)O1,-1.89
4,O=c1[nH]c(=S)[nH]c(-c2ccccc2)c1Cc1c(O)ccc2ccccc12,-1.01
5,OC[C@H]1O[C@@H](n2cnc3cncnc32)[C@H](O)[C@@H]1O,-4.06
6,O=C(O)CNC(=O)C(CS)Cc1ccccc1 (stereo not given),1.54
7,O=C(O)CC1CC(c2ccccc2)=NO1 (stereo not given),-0.0602
8,NC(C(=O)N[C@@H]1C(=O)N2C(C(=O)O)=C(Cl)CS[C@H]12)c1ccccc1 (stereo not given in full),-2.7
9,NO,-3.02
10,CCCN(CC1CC1)c1nc(C)nc(Nc2c(Cl)cc(Cl)cc2Cl)c1Cl,-3.54
11,NCCCCN=C(N)N,-2.67
12,COc1ccc(CCN(C)CCc2ccc(OC)c(OC)c2)cc1OC,-0.0032
13,CCNC(=O)[C@H]1O[C@@H](n2cnc3c(N)nc(NCCc4ccc(CCC(=O)O)cc4)nc32)[C@H](O)[C@@H]1O,0.467
14,O=C(O)c1cc2cc(F)ccc2[nH]1,-3.02
15,NC(=Nc1ccccc1)NC(=O)c1nc(Cl)c(N)nc1N,-7.32
16,C=CC1(C)CC(=O)C2(O)C(C)(O1)C(OC(C)=O)C(O)C1C(C)(C)CCC(O)C12C (stereo not given),6.95
17,C[N+](C)(C)CCOP(=O)(O)OP(=O)([O-])OC[C@H]1O[C@@H](n2ccc(N)nc2=O)[C@H](O)[C@@H]1O,-4.37
18,COc1cc(CNC(=O)CCCCCCC(C)C)ccc1O,-4.2
19,CCCC[C@@]1(C2CCCC2)Cc2cc(OCC(=O)O)c(Cl)c(Cl)c2C1=O,-2.05
20,Cc1nc(N=Nc2cc(S(=O)(=O)O)c3cc([N+](=O)[O-])cc(S(=O)(=O)O)c3c2)c(COP(=O)(O)O)c(C=O)c1O,-3.73

row,SMILES,activation [%]
1,O=C1/C(=C/c2ccsc2)CC/C1=C\c1cccs1,-8.35
2,O=c1cc(N2CCOCC2)oc2c(-c3ccccc3)cccc12,-4.25
3,CCCCCCCCCCCCCCCC(=O)OC(CC(=O)O)C[N+](C)(C)C (stereo not given),7.64
4,O=C1c2ccccc2-c2n[nH]c3cccc1c23,-1.45
5,Brc1ccc([C@H]2CN3CCSC3=N2)cc1,-0.127
6,Nc1ncnc2c1ncn2[C@@H]1O[C@H](COP(=O)(O)CP(=O)(O)OP(=O)(O)O)[C@@H](O)[C@H]1O,-2.21
7,O=C(O)c1cc(=O)c2ccccc2[nH]1,-3.54
8,COc1ccccc1N1CCN(CCN(C(=O)c2ccc(F)cc2)c2ccccn2)CC1,-0.86
9,O=S(=O)(c1cccc2c(I)cccc12)N1CCCNCC1,4.06
10,O=C(N[C@@H](Cc1ccccc1)C(=O)CCl)OCc1ccccc1,-7.75
11,CC(/C=C/c1cccc(Oc2ccc(F)cc2)c1)N(O)C(N)=O (stereo not given),-0.1
12,CC(C)NC[C@H](O)COc1cccc2ccccc12,-3.14
13,CCOC(=O)C1=C(C)NC(C)=C(C(=O)OCC)C1c1c(F)c(F)c(F)c(F)c1F,-1.32
14,CC1C(=O)N(C)C(=O)c2nc[nH]c21 (stereo not given),-1.63
15,c1ccc2c(c1)CCC[C@H]2Nc1nc2ccccc2[nH]1,-2.97
16,NCCC1CCCC(CCN)N1 (stereo not given),-0.172
17,N=c1c[n+](N2CCOCC2)[n-]o1,-3.09
18,NC1CONC1=O (stereo not given),-1.07
19,CNC(=O)[C@H]1O[C@@H](n2cnc3c(NCc4cccc(I)c4)ncnc32)[C@H](O)[C@@H]1O,-0.904
20,N[C@@H](CS(=O)O)C(=O)O,0.845
